High-throughput results deposited in PubChem BioAssay by National Center for Advancing Translational Sciences (NCATS).
Sampled rows, rich in hits. Any-hit rate of the full collection: about 21%.
CHX counter = affects cycloheximide protein synthesis inhibition readout, counter-screen | cell reporter, cycloheximide protein synthesis inhibition counterscreen | max response, % | actives 12% (n = 300,000); in the data active = max response mostly above about 13%, no sharp cut-off; inactive = mostly below about 14%; note: read at 38.3 µM for the half of the compounds with a filed dose; 0% is about no effect
Pf growth 96h = inhibits malaria parasite growth, 96 h; P. falciparum luciferase reporter growth, 96 h; Potency, µM (doses to about 28.7 µM), for inactives: at the highest dose activity change, negative = inhibition, actives largely listed as inhibitors; actives 6.9% (n = 320,000); note: potency is the fitted concentration of half-maximal effect; % is set by controls: 0 for no effect and ±100 for the full control effect
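Plates of compound plus infected erythrocytes (2% hematocrit, 0.05% parasitemia final) incubate 96 hours, 37 C, 5% CO2. Detection reagent added; reduced luminescence from the parasites' luciferase reporter flags inhibition.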
Sm TGR inh = S. mansoni TGR enzyme inhibition. Q962Y6. purified TGR, DTNB reduction, TNB absorbance 405 nm. Potency, µM (titrated, usually from 114 µM), without a hit: at the highest dose activity change, negative = inhibition, most hits filed as inhibitors. actives 3% (n = 360,000). AID 485364; note: potency is the fitted concentration of half-maximal effect; % is set by controls: 0 for no effect and ±100 for the full control effect; nearly all actives have a fitted effect of over 60% in size
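Kinetic colorimetric format: TGR-catalysed, NADPH-driven DTNB reduction monitored via TNB absorbance. Enzyme dispensed at 20 nM; compound exposure 15 min at room temperature before reaction start.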
Shiga inhibitor = Shiga toxin inhibition; actives 9.2% (n = 290,000); inhibition, % at 38.7 µM; Vero cells, Shiga toxin protein synthesis inhibition reporter; AID 2315; in the data active = inhibition mostly above about 28%, no sharp cut-off; inactive = mostly below about 43%; note: 0% is about no effect
Pf growth 48h = inhibits P. falciparum growth in the first generation, 48 h | P. falciparum luciferase growth in erythrocytes, 48 h | Potency, µM (top dose mostly 28.7 µM), for inactives: at the top dose activity change, negative = inhibition, usual class: inhibitors | actives 5.9% (n = 310,000) | AID 504832; note: potency is the fitted concentration of half-maximal effect; % is set by controls: 0 for no effect and ±100 for the full control effect
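In quantitative HTS format, infected erythrocytes bearing luciferase-reporter parasites were treated for a single generation at 37 C. Luminescence after adding detection reagent served as the growth measure.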
NS1 function inh = blocks influenza NS1 protein function; AID 2326; Potency, µM (doses to about 46.1 µM), without a hit: at the top dose activity, positive = more growth; actives 0.4% (n = 270,000); calls by dose curve; note: potency is the fitted concentration of half-maximal effect; actives are rising curves; nearly all actives have a fitted effect of over 50% in size
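Read-out: OD600 growth recovery of NS1-expressing budding yeast. Cells grown overnight at 30C in -URA glucose medium, washed, resuspended and diluted 1:100 in 2% galactose assay medium, pH 6.0. Same strain lacking NS1 served as positive control.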
* = called active by the depositor; i = inactive; ? = inconclusive; nt = not tested or not shown; [ ] = remark or other dose. Unless noted, calls come from the whole dose curve; as a rule, active = well fitted curve in the direction sought with a large enough effect; inconclusive = small, poorly fitted or top-dose-only effect, or another doubt; inactive = no such curve, though single readings can be large; an effect the other way counts as inactive or inconclusive.

SMILES	CHX counter	Pf growth 96h	Sm TGR inh	Shiga inhibitor	Pf growth 48h	NS1 function inh
O=C(Cn1nnc2ccccc21)OCC(=O)c1ccc(Cl)cc1	2.3	85.6%	1.3%	2.6	11.3%	-2.9%
N[C@@H](CO)c1cn([C@@H](Cc2cc3ccccc3[nH]2)C(=O)N2CCNCC2)nn1	-3.6	63.7%	-20.0%	-7.9	53.2%	-2.4%
Cc1c(CCOC(=O)c2ccccc2)sc[n+]1CC(=O)c1ccc(Br)cc1	1.6	-16.3%	?	-3.1	?	?
O=C(Nc1ccc2[nH]c(=S)sc2c1)Nc1ccccc1F	70.0*	117.7%	-11.5%	69.8*	337.7%	7.1%
O=C(CC(c1ccccc1)c1ccccc1)Nc1ccncc1	-1.9	10.4µM*	0.4%	-6.8	?	-78.2%
COc1ccc(C(=O)/C=C/N(C)C)cc1	20.1*	2.5%	-14.5%	-23.9	-10.6%	-38.5%
CN(c1ccccc1)S(=O)(=O)c1cccc(NC(=O)CSc2nncs2)c1	-1.8	?	-13.8%	-3.4	-14.9%	-0.4%
Cc1ccc(-n2c(=O)cc(NCc3cccnc3)[nH]c2=O)cc1	-1.1	1.85µM*	14.5%	11.8	3.7%	2.1%
CCC1NC(C(=O)O)Cc2c1[nH]c1ccccc21 (stereo not drawn)	nt	15.1%	39.8µM*	nt	-21.3%	nt
O=C(CC1C(=O)NCCN1Cc1ccccc1C(F)(F)F)NC1CCCCC1 (stereo not drawn)	-2.8	10.1%	39.8µM*	-5.4	5.2%	9.7%
O=C(CSC(=S)N1CCCC1)N1CCN(S(=O)(=O)c2ccccc2F)CC1	nt	-14.6%	-1.3%	nt	0.2%	nt
CCOc1ccc2nc(SCC(=O)Nc3ncccn3)[nH]c2c1	-1.4	25.5%	-1.3%	-5.6	nt	0.3%
Cc1cccc(NC(=O)CN2CCN(C(=O)c3c(C)nn(Cc4ccccc4)c3C)CC2)c1C	nt	-17.8%	-12.3%	nt	1.5%	nt
CC1=CC(C)(C)N(C(=O)CNC2CCCCC2)c2cc(C)ccc21	5.7	?	-0.1%	-12.0	9.28µM*	-2.6%
Clc1ccc2c(NCc3ccccc3)ccnc2c1	-11.1	?	0.4%	-2.4	?	-7.6%
CN(C)S(=O)(=O)c1cccc(COC(=O)c2cc([N+](=O)[O-])ccc2N2CCOCC2)c1	nt	10.4µM*	0.7%	nt	13.1µM*	nt
CC(C)(C)OC(=O)N1Cc2[nH]c3ccccc3c2C[C@@H]1C(=O)O	nt	0.8%	-18.5%	nt	-19.2%	nt
N#CC(C#N)=Cc1ccc(OCC(=O)N2CCOCC2)cc1	15.5	?	2.51µM*	18.3	?	nt
COc1ccc(C)cc1N(C(=O)c1ccccc1F)c1nc2ccccc2s1	-3.2	16.5µM*	0.0%	-8.4	9.28µM*	?
Cc1nn(C)c(Cl)c1CN1CCCC(CCC(=O)NCc2ccccc2F)C1 (stereo not drawn)	0.4	-13.4%	-8.1%[57.1 µM]	-17.6	9.1%	5.9%
CC(=O)OCc1cnc(C)c2oc(=O)c(C(=O)Nc3cccc(F)c3)cc12	nt	nt	-0.3%	nt	nt	nt
Cc1cccc(C2=NN(c3ccccc3)[C@H](CO)[C@H]2c2ccccc2)c1	18.8	nt	nt	i	nt	nt
COc1ccc(Cn2nnnc2C(c2cc3cccc(C)c3[nH]c2=O)N2CCOCC2)cc1 (stereo not drawn)	19.7	?	-8.4%	35.1*	9.2%	-4.8%
O=C(N/N=C/c1cc([N+](=O)[O-])ccc1O)C1CC1	-0.4	8.4%	-5.8%	-12.5	?	-72.2%
COc1ccc(N2CC(NC(=O)COc3ccccc3C)CC2=O)cc1OC (stereo not drawn)	nt	nt	7.1%	nt	nt	nt
SMILES	CHX counter	Pf growth 96h	Sm TGR inh	Shiga inhibitor	Pf growth 48h	NS1 function inh
COc1ccc(C(=O)Nc2cc(S(=O)(=O)c3ccc(Cl)cc3)c(O)c(C)c2C)cc1	nt	nt	4.2%	nt	nt	nt
O=C1NC(=O)N(Cc2ccccc2)C1=O	-4.0	-19.3%	31.4%	21.9	0.0%[0.00184 µM]	0.9%
S=C(Nc1cccnc1)Nc1cccc2cnccc12	1.3	0.8%	44.7µM*	-14.4	6.4%	nt
COc1ccccc1CNc1ccc(-c2nc(-c3ccccn3)no2)cc1[N+](=O)[O-]	nt	nt	-7.1%	nt	nt	nt
CCOc1ccc(N(C)S(=O)(=O)c2ccc(C)c(C(=O)OCC(=O)c3c[nH]c4ccccc34)c2)cc1	-0.1	?	nt	3.3	13.1µM*	-0.8%
O=S(=O)(Nc1cccc(-c2ccc(N3CCCCCC3)nn2)c1)c1ccc(C(F)(F)F)cc1	30.8*	?	-15.8%	40.8*	94.8%	21.7%
CCCN(CCC)C(=O)C1CCN(c2cc(C)nc3c(-c4ccc(Cl)cc4)c(C)nn23)CC1	nt	nt	4.9%	nt	nt	nt
Cc1ccccc1SCC(=O)Nc1cc(C(F)(F)F)ccc1N1CCOCC1	nt	4.65µM*	-2.9%	nt	2.08µM*	nt
CC(=O)c1c(C)[nH]c(C(=O)CSc2nnc(-c3ccco3)n2Cc2ccccc2)c1C	0.5	0.0586µM*	39.8µM*	34.7	?	-6.6%
NS(=O)(=O)OCCCCCc1ccccc1	14.3*	-10.2%	-23.1%	19.2	25.6%	3.1%
N=c1ccn(Cc2cccc(F)c2)cc1	-3.6	1.7%	15.3%	-4.2	2.33µM*	-0.1%
Cc1nn(C(=O)CCCn2cc([N+](=O)[O-])cn2)c(C)c1Cl	13.6	0.0%	1.9%	-6.5	-12.2%	nt
COC(=O)c1ccc(CNC(=O)CNc2cc(C(F)(F)F)ccc2N2CCOCC2)cc1	-2.5	8.28µM*	7.3%[11.4 µM]	-20.7	nt	-12.6%
CCOc1ccc(NC2C=CS(=O)(=O)C2)cc1 (stereo not drawn)	-0.5	71.7%	28.2µM*	-3.2	34.1%	6.7%
CCN(c1cccc(C)c1)S(=O)(=O)c1ccc2[nH]cc(C(=O)NCCCOC)c(=O)c2c1	nt	nt	2.2%	nt	nt	nt
O=C(c1cc2ccccc2oc1=O)N(Cc1cccc(Br)c1)C1CCS(=O)(=O)C1 (stereo not drawn)	15.4*	-6.2%	4.1%	30.8	-8.7%	-6.5%
CCOC(=O)N1CCN(c2nc(-c3ccccc3)c3cc(C)ccc3n2)CC1	-2.1	?	1.7%	-2.8	10.4µM*	-2.4%
O=C(Nc1cccc(NC(=O)c2ccccc2Cl)c1)c1cccc(Br)c1	nt	nt	2.6%	nt	nt	nt
CCN1CCN(c2cc(C)c3cc(NC(=S)NCCCN4CCc5ccccc5C4)ccc3n2)CC1	-11.0	?	?	27.3	7.38µM*	nt
Cn1nc(-c2ccccc2)cc1NC(=O)Nc1ccc(F)cc1	11.3	19.8%	4.3%	44.6	?	-2.6%
O=C(CN1CCN(S(=O)(=O)c2ccc(Br)cc2)CC1)c1ccc(O)c(O)c1	4.8	?	14.1µM*	-4.5	?	11.5%
